Inconclusive results are not listed. Active and inactive are the calls of the source. Calls come from the whole dose curve; as a rule, active = well fitted curve in the direction sought with a large enough effect; inconclusive = small, poorly fitted or top-dose-only effect, or another doubt; inactive = no such curve, though single readings can be large; an effect the other way counts as inactive or inconclusive.
biological target: Cytochrome P450 2C9 (Homo sapiens) (UniProt P11712); test: qHTS Assay for Inhibitors and Substrates of Cytochrome P450 2C9 (AID 883); details: recombinant CYP2C9, luciferin-H luminescence, 60 min; series mostly up to 11.4 µM; activity change, negative = inhibition: at the top concentration; note: potency is the fitted concentration of half-maximal effect; nearly all actives have a fitted effect of over 60% in size
Method in brief: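 Inhibition of CYP2C9 is scored as loss of luminescence, with 57uM sulphaphenazole defining 100% inhibition. Substrate Luciferin-H is used at 100uM, equal to its KM; enzyme at 10nM in 25mM KPO4, 60 min at 37C with NADPH regeneration.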

Sequence of Cytochrome P450 2C9 (Homo sapiens) (P11712 whole entry, looked up): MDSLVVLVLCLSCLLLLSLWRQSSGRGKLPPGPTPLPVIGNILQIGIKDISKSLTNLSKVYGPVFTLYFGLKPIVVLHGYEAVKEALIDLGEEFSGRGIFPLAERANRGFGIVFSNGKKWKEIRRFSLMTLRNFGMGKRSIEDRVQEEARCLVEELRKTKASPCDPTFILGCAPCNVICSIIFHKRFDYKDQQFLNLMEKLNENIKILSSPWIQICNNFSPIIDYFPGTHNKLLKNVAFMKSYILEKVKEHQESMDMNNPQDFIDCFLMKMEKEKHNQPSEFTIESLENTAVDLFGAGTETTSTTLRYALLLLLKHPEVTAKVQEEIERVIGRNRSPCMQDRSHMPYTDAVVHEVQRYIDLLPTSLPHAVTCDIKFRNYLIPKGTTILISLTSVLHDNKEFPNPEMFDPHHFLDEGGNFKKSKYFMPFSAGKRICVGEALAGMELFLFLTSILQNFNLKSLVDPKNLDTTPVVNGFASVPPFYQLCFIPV

Row | SMILES | Potency
1 | COC(=O)[C@@]1(Cc2ccc(F)cc2)[C@H]2c3cc(C(=O)N4CCCC4)n(CCc4c[nH]c5ccc(OC)cc45)c3C[C@H]2CN1C(=O)c1ccccc1 | 7.94 µM (active)
2 | CCCC[C@@H]1C[C@H]1C(NC(=O)c1cccnc1)c1ccc(-c2ccccc2)cc1 (stereo partly drawn) | 5.01 µM (active)
3 | COC(=O)[C@@]1(Cc2ccccc2)[C@H]2c3cc(C(=O)N4CCCC4)n(CCN4CNCC4=O)c3C[C@H]2CN1C(=O)c1ccccc1 | 2 µM (active)

biological target: Cytochrome P450 3A4 (Homo sapiens) (UniProt P08684); test: qHTS Assay for Inhibitors and Substrates of Cytochrome P450 3A4 (AID 884); details: recombinant CYP3A4, Luciferin-PPXE luminescence; series mostly up to 57.1 µM; activity change, negative = inhibition: at the top concentration; note: nearly all actives have a fitted effect of over 50% in size; note: potency is the fitted concentration of half-maximal effect; for activity change, negative = inhibition: % is set by controls: 0 for no effect and ±100 for the full control effect
Method in brief: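 20 nM human CYP3A4 with 25 uM Luciferin-PPXE (at KM) in 200 mM KPO4, preincubated 10 min with compound; NADPH regeneration started a 60 min RT reaction. Luciferin detected by luminescence, normalized to 57 uM ketoconazole as full inhibition.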

Sequence of Cytochrome P450 3A4 (Homo sapiens) (P08684 whole entry, looked up): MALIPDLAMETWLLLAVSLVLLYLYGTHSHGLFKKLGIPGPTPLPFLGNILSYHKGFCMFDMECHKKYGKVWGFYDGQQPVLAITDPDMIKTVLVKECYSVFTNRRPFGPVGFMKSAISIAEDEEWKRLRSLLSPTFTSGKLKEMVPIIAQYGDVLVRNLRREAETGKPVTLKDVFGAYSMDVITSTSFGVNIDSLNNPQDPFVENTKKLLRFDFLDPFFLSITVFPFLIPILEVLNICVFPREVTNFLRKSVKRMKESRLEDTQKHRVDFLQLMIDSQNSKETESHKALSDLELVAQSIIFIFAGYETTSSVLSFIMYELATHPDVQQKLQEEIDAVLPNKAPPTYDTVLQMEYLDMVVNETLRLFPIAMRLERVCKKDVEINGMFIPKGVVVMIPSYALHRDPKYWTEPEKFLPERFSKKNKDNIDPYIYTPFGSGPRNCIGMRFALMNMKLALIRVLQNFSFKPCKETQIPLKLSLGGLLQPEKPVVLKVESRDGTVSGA

Row | SMILES | activity change, negative = inhibition | Potency
4 | COC(=O)CCCCCN1C(=O)NC(c2ccc(-c3ccccc3)cc2)C(C(=O)OCc2ccccc2)=C1C (stereo not drawn) | -16.5% (inactive) | –
5 | CC(=O)N1C2(C=CC1(C)C(=O)NCc1ccc(C)o1)CCCCC2 (stereo not drawn) | -70.9% (inactive) | –
6 | C=C(CC1([C@@H](NP(=O)(c2ccccc2)c2ccccc2)[C@H]2C[C@@H]2CCCC)CC1)c1ccccc1 | – | 1.58 µM (active)
7 | CC(=O)N1[C@H](Cc2ccccc2)C=C[C@]1(C)C(=O)O | -21.2% (inactive) | –
8 | COC(=O)c1ccc(C(NC(=O)OCc2ccccc2)/C(=C/[C@@H](C)C(=O)NCc2nc3ccccc3s2)c2cccnc2)cc1 (stereo partly drawn) | – | 2 µM (active)
9 | CNC(=O)C1(C)C=CCN1C(=O)OC (stereo not drawn) | -12.1% (inactive) | –
10 | COC(=O)[C@@]1(Cc2ccccc2)C=C[C@@H](C)N1C(=O)c1ccccc1 | 8.65% (inactive) | –
11 | CCCn1c(C)nc2c(NCCCN(C)C)nc(C)nc21 | -8.91% (inactive) | –
12 | COC(=O)N1[C@H](Cc2ccccc2)C=C[C@]1(C)C(=O)O | -31.8% (inactive) | –
13 | COC(=O)N1[C@H](C)C=C[C@]1(Cc1ccccc1)C(=O)O | -25.2% (inactive) | –
14 | CC1(C(=O)NCc2ccccn2)C=CCN1C(=O)c1ccccc1 (stereo not drawn) | -16.5% (inactive) | –
15 | COCCNC(=O)C1(CC(C)C)C=CCN1C(C)=O (stereo not drawn) | -18.5% (inactive) | –
16 | COCCNC(=O)[C@@]1(Cc2ccccc2)C=C[C@@H](C)N1C(=O)OC | -18.1% (inactive) | –
17 | COC(=O)[C@@]1(Cc2ccc(OC)cc2)[C@H]2c3cc(C(=O)N4CCCC4)n(Cc4nc5ccccc5[nH]4)c3C[C@H]2CN1C(=O)c1ccccc1 | – | 2 µM (active)
18 | COCCNC(=O)[C@H](C)[C@@H]1C[C@@]1(C)[C@@H](NC(=O)OCc1ccccc1)c1ccccc1 | – | 7.94 µM (active)
19 | C[C@@H]1C=C[C@](Cc2ccccc2)(C(=O)NCC2CC2)N1C(=O)c1ccccc1 | – | 12.6 µM (active)

Row | SMILES | activity change, negative = inhibition | Potency
20 | CCCCCCN(C(=O)CCCCCN1C(=O)NC(c2ccc(-c3ccccc3)cc2)C(C(=O)OCc2ccccc2)=C1C)C(C(=O)NCCCC)c1ccc(-c2ccccc2)cc1 (stereo not drawn) | -18.3% (inactive) | –
21 | CNC(=O)[C@@]1(C)C=C[C@@H](Cc2ccccc2)N1C(C)=O | -72.6% (inactive) | –
22 | CC(Cc1ccccc1)C(=O)N1CCN(C)CC1 (stereo not drawn) | -20% (inactive) | –
23 | CC(=O)N1[C@H](Cc2ccccc2)C=C[C@]1(C)C(=O)NCc1ccccn1 | -55.7% (inactive) | –
24 | CN1[C@H](Cc2ccccc2)C=C[C@]1(C)C(=O)NCC1CC1 | -56.2% (inactive) | –
25 | CC(=O)N1CC=CC1(CC(C)C)C(=O)O (stereo not drawn) | -5.43% (inactive) | –
26 | C[C@H](CO)NC(=O)[C@H](C)[C@H]1C[C@]1(C)[C@H](NC(=O)OCc1ccccc1)c1ccccc1 | – | 3.98 µM (active)
27 | CNC(=O)C1(C)C=CCN1C(=O)c1ccccc1 (stereo not drawn) | -17.9% (inactive) | –
28 | C[C@H](CO)NC(=O)[C@H](C)[C@@H]1C[C@@]1(C)[C@@H](NC(=O)OCc1ccccc1)c1ccccc1 | – | 5.01 µM (active)
29 | COC(=O)c1ccc(C(NC(=O)OCc2ccccc2)/C(=C/[C@@H](C)C(=O)NC2CCCCC2)c2cccnc2)cc1 (stereo partly drawn) | – | 1.26 µM (active)
30 | COC(=O)N1CC=CC1(C)C(=O)NCC1CC1 (stereo not drawn) | -26.7% (inactive) | –
31 | CC1(C(=O)O)C=CCN1C(=O)c1ccccc1 (stereo not drawn) | -12.8% (inactive) | –
32 | COC(=O)CNC(=O)[C@@]1(Cc2ccccc2)C=C[C@@H](C)N1C(=O)c1ccccc1 | -29.3% (inactive) | –
33 | CC(Cc1ccccc1)C(=O)N(C)Cc1ccccc1 (stereo not drawn) | -15.9% (inactive) | –
34 | CCCn1c(C)nc2c(NCCO)nc(C)nc21 | -23.3% (inactive) | –
35 | COCCNC(=O)C1(C)C=CCN1C(C)=O (stereo not drawn) | -27% (inactive) | –

biological target: Cytochrome P450 3A4 (Homo sapiens) (UniProt P08684); test: qHTS Assay for Activators of Cytochrome P450 3A4 (AID 885); details: recombinant CYP3A4, Luciferin-PPXE luminescence, 60 min; series mostly up to 57.1 µM; activity change, positive = activation: at the top concentration; note: nearly all actives have a fitted effect of over 65% in size
Method in brief: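 Quantitative HTS format: compounds preincubated with 20nM human CYP3A4 and Luciferin-PPXE substrate at KM, reaction started by NADPH regeneration, stopped after 60 min, luciferase luminescence read 20 min later.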

Row | SMILES | activity change, positive = activation
36 | C=C(CC1([C@@H](NP(=O)(c2ccccc2)c2ccccc2)[C@H]2C[C@@H]2CCCC)CC1)c1ccccc1 | -90.8% (inactive)
37 | COC(=O)[C@@]1(Cc2ccc(OC)cc2)[C@@H]2[C@@H](CC(=O)[C@H]2CC(=O)C(=O)N(C)C)CN1C(=O)c1ccccc1 | -100% (inactive)
38 | COC(=O)[C@@]1(Cc2ccc(F)cc2)[C@H]2c3cc(C(=O)N4CCCC4)n(CCc4c[nH]c5ccc(OC)cc45)c3C[C@H]2CN1C(=O)c1ccccc1 | -52.2% (inactive)
39 | COC(=O)[C@@]1(Cc2ccc(F)cc2)[C@H]2c3cc(C(=O)N4CCCC4)n(Cc4ccc(S(C)(=O)=O)cc4)c3C[C@H]2CN1C(=O)c1ccccc1 | -58.4% (inactive)
40 | CCC/C=C(\CCC)C(NS(C)(=O)=O)c1ccccc1 (stereo not drawn) | -33.7% (inactive)
41 | C[C@H]1C2=C3C(CC[C@H]4C(OCc5ccc(F)cc5C(F)(F)F)OC[C@](C)([C@@H]34)N(C(=O)OC(C)(C)C)C2)C2COC(=O)OCC21 (stereo partly drawn) | -64.9% (inactive)
42 | COC(=O)[C@@]1(Cc2ccc(OC)cc2)[C@H]2c3cc(C(=O)N4CCCC4)n(Cc4nc5ccccc5[nH]4)c3C[C@H]2CN1C(=O)c1ccccc1 | -113% (inactive)
43 | COCCNC(=O)[C@H](C)[C@@H]1C[C@@]1(C)[C@@H](NC(=O)OCc1ccccc1)c1ccccc1 | -76.3% (inactive)
44 | CCCC[C@@H]1C[C@H]1C(NC(=O)c1cccnc1)c1ccc(-c2ccccc2)cc1 (stereo partly drawn) | -51.2% (inactive)
45 | COC(=O)[C@@]1(Cc2ccccc2)[C@H]2c3cc(C(=O)N4CCCC4)n(CCN4CNCC4=O)c3C[C@H]2CN1C(=O)c1ccccc1 | -44% (inactive)
46 | CO[C@H]1OC[C@@]2(C)[C@@H]3C4=C(CN2C(=O)OC(C)(C)C)[C@H](C)[C@H](CO)[C@H](CO)[C@H]4CC[C@H]13 | -41.4% (inactive)
47 | C[C@H](CO)NC(=O)[C@H](C)[C@H]1C[C@]1(C)[C@H](NC(=O)OCc1ccccc1)c1ccccc1 | -107% (inactive)
48 | C[C@H](CO)NC(=O)[C@H](C)[C@@H]1C[C@@]1(C)[C@@H](NC(=O)OCc1ccccc1)c1ccccc1 | -86.6% (inactive)
